Source: PubChem
GPT2 inhibitor: inhibitors of human GPT2 alanine aminotransferase; Q8TD30; Recombinant GPT2, coupled pyruvate oxidase/HRP Amplex Red fluorescence; Potency, µM (series often up to 57.7 µM), usual class: inhibitors; hit rate 0.25% among 100,000; AID 1671188; also: nearly all actives have a fitted effect of over 60% in size
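Fluorescence of coupled pyruvate oxidase/HRP/Amplex Red system (50uM Amplex, 30 min, dark) reports pyruvate formed by GPT2. Enzyme reaction: 10ng/uL GPT2, 2mM L-alanine, 250uM a-KG, 30 min room temperature, pH 7.5; 50uM AOA control.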
NPR1 antag: antagonists of human natriuretic peptide receptor Npr1. Potency, µM (top dose mostly 46.3 µM), hits mostly inhibitors. AID 1347048. P16066. HEK293 hNpr1 GloSensor cGMP, ANP-stimulated luminescence. hit rate 1.6% among 76,000; calls by dose curve; also: nearly all actives have a fitted effect of over 60% in size
Target sequence (P16066 whole entry, looked up): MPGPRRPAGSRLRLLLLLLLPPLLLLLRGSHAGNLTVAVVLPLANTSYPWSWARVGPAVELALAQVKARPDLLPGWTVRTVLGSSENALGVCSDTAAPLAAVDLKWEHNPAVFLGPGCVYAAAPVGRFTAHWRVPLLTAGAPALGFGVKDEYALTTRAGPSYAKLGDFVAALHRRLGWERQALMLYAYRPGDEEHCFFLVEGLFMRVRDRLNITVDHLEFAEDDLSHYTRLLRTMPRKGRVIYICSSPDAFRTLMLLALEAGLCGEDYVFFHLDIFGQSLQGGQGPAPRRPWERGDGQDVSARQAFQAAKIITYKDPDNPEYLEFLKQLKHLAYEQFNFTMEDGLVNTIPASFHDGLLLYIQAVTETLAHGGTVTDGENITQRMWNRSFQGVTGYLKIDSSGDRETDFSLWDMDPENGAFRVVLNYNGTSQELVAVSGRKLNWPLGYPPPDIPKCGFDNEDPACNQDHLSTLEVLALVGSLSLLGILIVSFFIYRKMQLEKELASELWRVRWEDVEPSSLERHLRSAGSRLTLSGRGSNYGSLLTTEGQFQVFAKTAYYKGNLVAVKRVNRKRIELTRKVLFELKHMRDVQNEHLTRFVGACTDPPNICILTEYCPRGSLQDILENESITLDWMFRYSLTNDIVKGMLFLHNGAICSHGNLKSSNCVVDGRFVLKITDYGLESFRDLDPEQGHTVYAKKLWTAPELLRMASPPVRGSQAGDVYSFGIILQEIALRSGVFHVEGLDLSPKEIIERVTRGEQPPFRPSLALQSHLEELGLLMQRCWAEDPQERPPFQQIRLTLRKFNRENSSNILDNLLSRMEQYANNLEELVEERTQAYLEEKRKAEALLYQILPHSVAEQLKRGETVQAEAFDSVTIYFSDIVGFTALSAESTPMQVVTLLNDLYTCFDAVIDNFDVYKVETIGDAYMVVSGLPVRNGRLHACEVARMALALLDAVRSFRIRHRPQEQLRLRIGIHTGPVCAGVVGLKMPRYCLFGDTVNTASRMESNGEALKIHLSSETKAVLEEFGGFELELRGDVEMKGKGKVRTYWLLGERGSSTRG
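Compound pre-incubated 30 min at room temperature on GloSensor-loaded HEK293 cells stably carrying hNpr1 and the pGS-40F cGMP biosensor. Stimulation uses hNppA at 0.1 nM final; luminescence is taken at baseline and 20 min post-agonist.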
NIH3T3 tox: kills NIH 3T3 cells; NIH 3T3 viability, CellTiter-Glo ATP luminescence, 48-72 h; Potency, µM (highest dose often 96.7 µM), hits mostly inhibitors; hit rate 4.3% among 94,000; AID 1345082; also: nearly all actives have a fitted effect of over 55% in size
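Cytotoxicity is measured as loss of cellular ATP: NIH 3T3 cells (400/well) are exposed to compound for 48 or 72 hr at 37 °C, then CellTiter-Glo luminescence is imaged after 10 min at room temperature.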
Luciferase inh: Photinus pyralis luciferase inhibition. P08659. purified P. pyralis luciferase, luminescence, biochemical. Potency, µM (doses to about 115 µM), usual class: inhibitors. hit rate 2.5% among 76,000; also: nearly all actives have a fitted effect of over 65% in size
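Purified P. pyralis luciferase (10nM final) in 50mM Tris acetate pH 7.5, 10mM Mg acetate, 0.01% Tween-20, 0.05% BSA with 10uM D-luciferin and 10uM ATP. Compounds titrated qHTS. Luminescence imaged on CCD.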
HEK293 tox: cytotoxic compounds in HEK 293 cells; HEK 293 viability, ATP luminescence (CellTiter-Glo), 48-72 h; Potency, µM (series often up to 115 µM), hits mostly inhibitors; hit rate 6.6% among 94,000; AID 1345083; also: nearly all actives have a fitted effect of over 60% in size
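250 HEK 293 cells/well; compound by pintool; incubated 48 or 72 hr at 37 degree Celsius; CellTiter-Glo added, 10 min RT, luminescence imaged.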
Of the large screens only hits and unclear results are named; the others gave an inactive call; ! = not active in a repeat. Most compounds without a hit are left out; they make up all but 10% or so of the library. Unless noted, calls follow the shape of the dose curve; as a rule, active = well fitted curve in the direction sought with a large enough effect; inconclusive = small, poorly fitted or top-dose-only effect, or another doubt; inactive = no such curve, though single readings can be large; an effect the other way counts as inactive or inconclusive.

O=C(c1cccc(Cl)c1)N1CCC(c2nn(Cc3ccccc3)c(=O)[nH]2)CC1	NIH3T3 tox inconclusive
O=C(C1CCCN(Cc2cccc(-c3cccs3)c2)C1)N1CCC(c2ccccc2)CC1 (configuration not stated)	NIH3T3 tox 40µM, HEK293 tox 45µM (no result: GPT2 inhibitor, NPR1 antag, Luciferase inh)
CCC1=C(C(=O)OC)C(c2cccc(OC)c2)N2C(CC(=O)NCC3CCCO3)=CSC2=N1 (configuration not stated)	none
CCc1ccc(NC(=O)c2ccc(CN3C(=O)NC4(CCOCC4)C3=O)cc2)cc1	NPR1 antag inconclusive, NIH3T3 tox inconclusive, Luciferase inh 12.6µM, HEK293 tox inconclusive
O=C(CN1CC2CC(C1)[C@H]1CCCC(=O)N1C2)NCc1ccc(OC(F)(F)F)cc1 (some centres not stated)	none
C#CCNC(=O)c1nc(-c2cccc(F)c2)c2cnccn12	NIH3T3 tox inconclusive, HEK293 tox 63µM!
O=C(C[C@H]1NC(=O)c2ccccc2NC1=O)Nc1nc(-c2ccncc2)cs1	NIH3T3 tox inconclusive
O=C(C1CCCN(Cc2cccc(-c3ccsc3)c2)C1)N1CCC(Cc2ccccc2)CC1 (configuration not stated)	NIH3T3 tox inconclusive, HEK293 tox 40µM (no result: NPR1 antag, Luciferase inh)
COc1ccc(-c2cc(CC3(NCc4ccccc4)COC3)no2)cc1	NIH3T3 tox inconclusive, HEK293 tox 100µM
CC(=O)N1CCc2[nH]cnc2C12CCN(Cc1nccn1C)CC2	none
CC1=C[C@@H](CO)[C@H](C(C)C)C[C@H]1CC(=O)N1CCN(c2ccccn2)CC1	NIH3T3 tox inconclusive, Luciferase inh inconclusive, HEK293 tox 100µM
CCn1c(CN(C)Cc2nc3c(C)cccc3[nH]2)nnc1C1CC(N)C1 (configuration not stated)	none
COCCN1Cc2ccc(NCC(C)C)nc2C(C)(C(=O)Nc2ccc(OC)cc2)C1 (configuration not stated)	NIH3T3 tox 44.7µM, Luciferase inh inconclusive, HEK293 tox inconclusive
CC(C)c1ccc(CN2CCC3(CC2)OC(=O)N(Cc2ncccn2)C3(C)c2ccccc2)cc1 (configuration not stated)	NIH3T3 tox inconclusive, HEK293 tox 40µM
COc1ccccc1-c1cc2c(ccn2CC2CCN([S+](C)(=O)[O-])CC2)c(N2CCOCC2)n1	NIH3T3 tox inconclusive, HEK293 tox inconclusive
O=C(c1cc(COc2c(F)cccc2F)on1)N1CCCCC1CCc1ccccc1 (configuration not stated)	none
O=C1c2cnc(-c3cc(F)cc(F)c3)nc2OCCN1Cc1ccc(F)cc1F	HEK293 tox inconclusive
O=C(Nc1ccccc1)Nc1ccc([C@H]2OCC(=O)N(Cc3ccc(F)cc3)[C@@H]2CO)cc1	NIH3T3 tox inconclusive, HEK293 tox 40µM
O=C(NC1CCCCC1)C1CCCN(Cc2cccc(-c3cccs3)c2)C1 (configuration not stated)	NIH3T3 tox 28.2µM, HEK293 tox inconclusive (no result: NPR1 antag, Luciferase inh)
O=C1Cc2c(-c3ccc4c(c3)OCO4)n[nH]c2CN1CC1CCOCC1	NIH3T3 tox 10µM
COc1ccccc1/C=C/CN1CCCC(CCC(=O)Nc2ccccc2F)C1 (configuration not stated)	NIH3T3 tox inconclusive, HEK293 tox 45µM
COc1ccc(CNC(=O)C2CCN(c3nccc(Nc4ccc(C)cc4)n3)CC2)cc1	NIH3T3 tox 28µM, HEK293 tox inconclusive (no result: NPR1 antag, Luciferase inh)
CC(C)CN1C(=O)c2cccn2CC1C(=O)NCCN1CCCC1 (configuration not stated)	none
CCNC(=O)[C@@H]1C[C@H](NC(=O)c2ccc[nH]2)CN1C(=O)c1csc(C)n1	none
Cc1ncsc1C(=O)N1CC(COc2ccccc2)C2(C1)CN(c1ccccc1)C2 (configuration not stated)	NIH3T3 tox inconclusive, HEK293 tox 100µM
Cc1cccc(NC(=O)c2cc3c(N4CCSCC4)nc(C)cn3n2)c1	NIH3T3 tox inconclusive, HEK293 tox 40µM
COCCNC(=O)c1cnc2c(c1)N(Cc1ccccc1)CCC2	NIH3T3 tox inconclusive, HEK293 tox inconclusive
COc1ccc(N2CCN(c3nc(C(=O)N4CCCC(C)C4)cs3)CC2)cc1 (configuration not stated)	NPR1 antag inconclusive, NIH3T3 tox inconclusive, Luciferase inh inconclusive, HEK293 tox inconclusive
O=C(NCCCc1ccccn1)c1ccc2nc(-c3ccc(F)cc3)cn2c1	NIH3T3 tox inconclusive, Luciferase inh inconclusive, HEK293 tox 45µM
Oc1cccc(-c2cc(C3=CCOCC3)c3cncn3c2)c1	GPT2 inhibitor inconclusive, NIH3T3 tox 100µM, HEK293 tox inconclusive
COc1cccc(-c2cccc(CN3CCCC3C(=O)N3CCCC(C)C3)c2)c1 (configuration not stated)	NIH3T3 tox inconclusive, HEK293 tox 50.1µM (no result: GPT2 inhibitor, NPR1 antag, Luciferase inh)
COc1ccccc1CNC(=O)C1CCCN1Cc1cccc(-c2ccc(C)c(Cl)c2)c1 (configuration not stated)	NIH3T3 tox 40µM, HEK293 tox 40µM (no result: GPT2 inhibitor, NPR1 antag, Luciferase inh)
O=C(NC1CCCN(c2cc(-c3ccc(F)cc3)[nH]n2)C1)c1ccc2nc[nH]c2c1 (configuration not stated)	NIH3T3 tox inconclusive, Luciferase inh 16µM, HEK293 tox inconclusive
COc1ccc(S(=O)(=O)N2CCC3(CCCNC3)C2)c(OC)c1 (configuration not stated)	none
Cc1ccc(-c2ccccc2CN2CCN([S+](=O)([O-])c3ccccc3)CC2)cc1Cl	NIH3T3 tox inconclusive, HEK293 tox inconclusive (no result: NPR1 antag, Luciferase inh)
COc1ccc(C(=O)Nc2ccc([C@H]3OCC(=O)N(Cc4ccc(F)cc4)[C@@H]3CO)cc2)cc1	Luciferase inh 45µM, HEK293 tox inconclusive
Cn1nc(C2CCN(C(=O)c3ccccc3F)CC2)[nH]c1=O	none
CC(C)CCNC(=O)c1ccc(-c2ccc(N3CCSCC3)nc2)cc1	Luciferase inh inconclusive
Cc1ccc(Nc2ccnc(N3CCC(C(=O)NCC4CC4)CC3)n2)cc1	NIH3T3 tox 32µM, HEK293 tox inconclusive (no result: NPR1 antag, Luciferase inh)
CC(c1ccc(-c2ccc(CC(=O)O)cn2)cc1)N1CCCCC1 (configuration not stated)	none
Cn1ccc2cc(-c3csc(CN4CC(C)(NC(=O)C5CC5)C4)n3)ccc21	NPR1 antag inconclusive, NIH3T3 tox inconclusive, Luciferase inh inconclusive, HEK293 tox inconclusive
CC(C)NC(=O)N1CCNc2cnc(Nc3cccc(F)c3)nc2C1	NPR1 antag inconclusive, NIH3T3 tox inconclusive, HEK293 tox inconclusive
Cc1nc2c(c(-c3ccc(Cl)cc3)n1)CCN(C(=O)N(C)C)CC2	NIH3T3 tox inconclusive
COc1ccc(-c2noc(CC3CCN(C(=O)c4cc(OC)c(OC)c(OC)c4)CC3)n2)cc1	NPR1 antag inconclusive, NIH3T3 tox 13µM, HEK293 tox inconclusive
CCN1c2cc(C(=O)Nc3ccc(OC)cc3)ccc2C(=O)N2CCCCCC21 (configuration not stated)	NIH3T3 tox inconclusive, HEK293 tox inconclusive
COc1cccc(CNC(=O)c2ccc(Cn3ccn4nc5c(c4c3=O)CCCC5)cc2)c1	HEK293 tox inconclusive
Cc1nn(-c2ccccc2[N+](=O)[O-])c(C)c1[C@@H]1C=C[C@@H](NCc2ccco2)C1	NIH3T3 tox inconclusive, HEK293 tox 89µM
COc1ccc(C(=O)NC(C(=O)NC(C)C(C)C)C2CCN(C(=O)c3ccc(C)cc3)CC2)cc1 (configuration not stated)	none
